# Measured values reported in PubChem BioAssay AID1745851 (National Center for Advancing Translational Sciences (NCATS), 2022).
# The other results are listed elsewhere or left out. Entries that show only a call come without a potency. Results filed as inconclusive are left out. The source made the active and inactive calls. The call rests on the fitted dose curve; in most records, active means well fitted inhibition curve with a large enough effect; inconclusive means small, poorly fitted or top-dose-only effect; inactive means flat fitted curve, though single readings scatter.
# Test: Counterscreen for Target Class Profiling of Small Molecule Inhibitors of Methyltransferases
# Details: MTase-Glo coupled enzymes, SAH conversion luminescence, no MTase; series mostly up to 57.3 µM
# From the text: PI: Matthew D. Hall Ph.D. and Quinlin M. Hanson Ph.D. National Center for Advancing Translational Sciences (NCATS) National Institute of Health (NIH) Rockville, MD Target class profiling (TCP) is a chemical biology approach amenable to investigating understudied biological targets. TCP is achieved by developing a generalizable assay platform and applying it to screen a curated set of compound libraries against representative members of a target class. Small molecule methyltransferases (SMMTase) are a subclass of methyltransferase that act on metabolites to modulate signaling pathways, metabolize xenobiotics, or balance the available methyl pool. We screened four curated libraries totaling 27,574 unique compounds against the SMMTases nicotinamide N-methyltransferase (NNMT), phenylethanolamine N-methyltransferase (PNMT), histamine N-methyltransferase (HNMT), glycine N-methyltransferase (GNMT), catechol O-methyltransferase (COMT), and guanidinoacetate N-methyltransferase (GAMT). The data generated by this TCP can be leveraged for informed tool molecule development. For example, in the associated publication we identified a chemotype of HNMT-selective inhibitors. Additionally, we identified a putative SMMTase-selective inhibitor with potential as a tool molecule for studying broader methyltransferase biology. High-through put screening assays were developed at the National Center for Advancing Translational Science (NCATS) for the enzymes NNMT, PNMT, HNMT, GNMT, COMT, and GAMT. Enzymatic activity was measured as a function of SAM cofactor conversion using the MTase Glo kit (Promega) for all enzymes. All assays were performed in 1536-well format with substrates and SAM concentrations at KM values. Enzyme concentration and assay timing were optimized for 10-20% SAM conversion. Initial screening of 27,574 compounds was done as single-point assays using the highest compound concentration (40 uM). 1,434 compounds were identified as hits (at least 50% inhibition) under these conditions. These compounds were replated in 11-point dose response and assayed against NNMT, PNMT, HNMT, GNMT, COMT, GAMT, and a counter-assay. The IC50 and efficacy (maximal response) values were determined for each dose-response curve. These values are also accounted for in the area under the curve (AUC) values.
# PROTOCOL TABLE (as described by Inglese J, Shamu CE and Guy RK. 2007) SEQUENCE No. (e.g., 1, 2, 3, etc.); PARAMETER (e.g., Cells, Incubation, Reagent, etc.); VALUE; DESCRIPTION. 1; Reagent; 3 uL; SAH (16 uM) in reaction buffer, columns 1-48. 2; Reagent; 1 uL; SAM (4x) in reaction buffer, columns 1-48. 3; Controls; 23 nL; DMSO in column 4; sinefungin in DMSO (0 uM - 40 uM) in 7-point 1:2 dilution series (n = 2) in column 2. 4; Compounds; 23 nL; Columns 5-48. 5; Time; 20 min; Incubation. 6; Reagent; 1 uL; MTase-Glo reagent (5X), columns 1-48. 7; Time; 30 min; Incubation. 8; Reagent; 5 uL; MTase-Glo Detection reagent, columns 1-48. 9; Time; 30 min; Incubation. 10; Detection; Luminescence; ViewLux uHTS Microplate Imager (PerkinElmer). NOTES (numbers refer to Sequence numbers above) 1, 2. White Medium Binding 1536-well plates (white, flat bottom, medium binding Cat# AWK010000A, Aurora Microplates, Scottsdale, AZ); Reaction buffer: 50 mM Tris, pH 8.0, 3 mM MgCl2, 1 mM EDTA, 50 mM NaCl, 1 mM DTT, and 0.1 mg/mL BSA; refer to tables 2 and S1 for specific reagent concentrations. 3, 4. Pintool transfer 5, 7, 9. Room temperature 5. Final reaction conditions: 1 uM SAH, 4 uM SAM, 50 mM Tris, pH 8.0, 3 mM MgCl2, 1 mM EDTA, 50 mM NaCl, 1 mM DTT, and 0.1 mg/mL BSA. 7. Conversion of SAH to ADP; MTase Glo Kit (Promega, Madison, WI). 9. Conversion of ADP to ATP and detection by UltraGlo luciferase; MTase Glo Kit (Promega, Madison, WI). 10. Settings: 20 s exposure, 1X binning, high gain, medium speed. REFERENCES: Inglese J, Shamu CE and Guy RK, Reporting data from high throughput screening of small molecule libraries, Nature Chemical Biology, 2007, 3(8): 438-441. doi.org/10.1038/nchembio0807-438. […]
row,Structure (SMILES),Potency
1,CCCS(=O)(=O)N1CCCC(Cn2c(C)nc3cccnc32)C1 (configuration not stated),inactive
2,COc1ccccc1-c1[nH]nc2ncc(C(=O)N3CCN(Cc4ccccc4)CC3)nc12,inactive
3,CCOc1ccccc1CN1CCC(Cc2nc(-c3cccnc3)n[nH]2)C1 (configuration not stated),inactive
4,O=C(Nc1ccc2ncnc(N3CCCCC3)c2c1)C1CCCCC1,9.61 µM (active)
5,CC1(C)[C@H](Cc2cc(-c3ccccc3)on2)C[C@@H]1NCC1CC1,inactive
6,COc1cc2c(cc1O)NC(=O)CC2c1cn[nH]c1-c1cc(C)ccc1C (configuration not stated),inactive
7,CCCc1sc(NC(=O)C[C@H]2NC(=O)c3ccccc3NC2=O)nc1C(=O)OC,inactive
8,CC(C)CCN1CC2(CCCN(C(=O)c3ccn(C)c(=O)c3)C2)CCC1=O (configuration not stated),inactive
9,COc1ccc(-c2nc3ccncc3[nH]2)cc1,inactive
10,Cn1ccc(Nc2cc3c(cn2)CN(CCc2ccccc2)CCN3)n1,inactive
11,CC(C)c1nccn1CCCNc1nc(-c2ccncc2)nc2c1cnn2C,inactive
12,Cc1cnc(C2CCC2)n1C1CCN(C(=O)CCC2CCCC2)CC1,inactive
